Abeta yeast res – A-beta toxicity reversal in yeast; yeast expressing A-beta42, growth rescue, OD600, 48 h; response scale: 0% DMSO, 100% iron-clioquinol control; Potency, µM (titrated, usually from 46.1 µM), most hits filed as activators; 410,000 tested, 0.063% active; also: nearly all actives have a fitted effect of over 55% in size
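Yeast growth medium received pinned compounds, then yeast cells expressing toxic A-beta were added; plates incubated at 30 C for 48 hr. Growth read as absorbance at 600 nm, normalized to DMSO and equimolar FeCl3 plus clioquinol controls.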
aSyn yeast inh – alpha-synuclein toxicity inhibition in yeast. Potency, µM (top dose mostly 46.1 µM), without a hit: top-dose growth rescue (activation), actives largely listed as activators. 370,000 tested, 0.14% active. AID 652106. Yeast expressing alpha-synuclein, growth rescue, BacTiter-Glo, 24 h; also: % of control where 0% means no effect; nearly all actives have a fitted effect of over 65% in size
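Readout is rescue of growth in alpha-synuclein-expressing yeast, so inhibitors of toxicity appear as activators. Growth after 24 hr at 30 deg C in galactose medium is quantified by luminescence.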
TDP-43 yeast inh – inhibitors of TDP-43 toxicity in yeast | TDP-43 expressing yeast growth rescue, BacTiter-Glo, 24 h | Potency, µM (series often up to 46.1 µM), for inactives: top-dose growth rescue (activation), usual class: activators | 410,000 tested, 1.8% active; also: % of control where 0% means no effect; nearly all actives have a fitted effect of over 50% in size
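Cell-based yeast growth screen: TDP-43 expression induced in galactose, inoculum OD600=0.02 after raffinose pregrowth to mid-log. Read-out BacTiter-Glo luminescence at 24 hr, 30 deg C; inhibition of toxicity seen as signal increase.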
Mito fusion yeast – inhibitors of mitochondrial division or activators of mitochondrial fusion. S. cerevisiae fusion-defective mutant growth rescue, CellTiterGlo 48 h. Potency, µM (doses to about 46.1 µM), for the others: at the top dose growth rescue (activation), most hits filed as activators. 320,000 tested, 0.23% active. AID 485298; also: % of control where 0% means no effect; nearly all actives have a fitted effect of over 45% in size
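Luminescent cell viability in 1536-well qHTS format served as the measure of rescued growth in ts fusion-mutant S. cerevisiae cultured on non-fermentable YPEG for 48 hours at 37C.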
FUS yeast rescue – suppressors of FUS proteinopathy in yeast; S. cerevisiae FUS-expressing, growth rescue, OD600, 24 h; Potency, µM (series often up to 76.6 µM), most hits filed as activators; 390,000 tested, 0.24% active;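 also: plate controls were DMSO vehicle for no effect and reference control for full effect; nearly all actives have a fitted effect of over 55% in size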
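Restored growth of FUS-toxic S. cerevisiae, read as 600 nm absorbance after 24 h at 30C in galactose medium (starting OD 0.005). Controls CP55940 and DMSO.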
ERG-DNA inh – inhibitors of human ERG Ets domain-DNA interaction; P11308; fluorescence polarization, His-ERG Ets domain / labelled DNA; Potency, µM (doses to about 76.9 µM), for inactives: at the top dose FP activity, negative = inhibition, actives largely listed as inhibitors; 370,000 tested, 0.028% active; active = well fitted inhibition curve with a large enough effect in the polarisation, with a control signal flat; inconclusive = small, poorly fitted or top-dose-only effect, or effect the other way, or a change in a side signal; inactive = no such curve, though single readings can be large or run the other way; the % refers to the polarisation;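 also: polarization taken with two DNA probes labelled with fluorescein and Texas red; % of control where 0% means no effect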
Target sequence (P11308 whole entry, looked up, the tested form may be a part): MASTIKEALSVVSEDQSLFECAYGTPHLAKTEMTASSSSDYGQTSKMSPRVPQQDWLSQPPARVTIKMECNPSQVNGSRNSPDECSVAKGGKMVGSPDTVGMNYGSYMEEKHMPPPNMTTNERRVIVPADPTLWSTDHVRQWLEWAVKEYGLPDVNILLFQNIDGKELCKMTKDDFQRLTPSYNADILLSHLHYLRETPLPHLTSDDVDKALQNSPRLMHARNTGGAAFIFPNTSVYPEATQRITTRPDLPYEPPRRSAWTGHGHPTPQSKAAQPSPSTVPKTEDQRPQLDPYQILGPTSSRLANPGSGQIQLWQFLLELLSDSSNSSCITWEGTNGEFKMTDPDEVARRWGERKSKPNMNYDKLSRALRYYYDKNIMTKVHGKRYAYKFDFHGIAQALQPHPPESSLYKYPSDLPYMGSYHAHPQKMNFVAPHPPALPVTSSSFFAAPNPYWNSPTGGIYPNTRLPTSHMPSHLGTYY
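His-tagged ERG Ets domain (1 uM in the protein solution; 300mM KCl, 50mM Tris-HCl, 1mM EDTA, 1mM DTT, pH 7.5) received compound, then a probe mix of 5 nM fluorescein-DNA and 100nM Texas-615-DNA. Fluorescence polarization was read for both dyes.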
* marks the source's active call; other numbers are inactive results; i = inactive; ? = inconclusive; · = no result shown. In the library only some 2.2% were active in any assay of this set; here they are far more common. Unless noted, calls follow the shape of the dose curve; as a rule, active = well fitted curve in the direction sought with a large enough effect; inconclusive = small, poorly fitted or top-dose-only effect, or another doubt; inactive = no such curve, though single readings can be large; an effect the other way counts as inactive or inconclusive. Potency is read from the fitted curve at half-maximal effect.

SMILES	Abeta yeast res	aSyn yeast inh	TDP-43 yeast inh	Mito fusion yeast	FUS yeast rescue	ERG-DNA inh
Cc1ccc(CN2CCCCC(NC(=O)c3cccc(C(F)(F)F)c3)C2=O)cc1 (centres undefined)	·	·	·	·	i	·
CN(C)c1ccc(CNC(=O)c2cnc3sc(N4CCCC4)nn3c2=O)cc1	i	·	14.1%	·	i	-4.6%
COC(=O)c1ccc2nc(-c3ccc(Cl)cc3)c(Cc3ccccc3OC)n2c1	i	0.5%	16.7%	·	i	·
ON=C1c2ccccc2-c2ccc(O)cc21	i	6.2%	-0.3%	·	·	-14.5%
CCOc1ccc(CCNC(=O)c2ccc(C)c(-n3cnc4cccnc43)c2)cc1	i	·	9.2%	·	i	4.3%
N/C(=N\OC(=O)c1ccc([N+](=O)[O-])cc1)c1ccc(Br)cc1	i	-8.0%	14.9%	-0.3%	i	-2.9%
CC(C)=CCC/C(C)=C/CNCC(=O)N1c2ccccc2[C@]2(c3ccccc3)C[C@@H]3C(=O)N(C/C=C(\C)CCC=C(C)C)CC(=O)N3[C@H]12	·	·	·	·	12.6µM*	·
COc1ccc(S(=O)(=O)NCc2ccccc2)cc1Br	·	·	·	-0.9%	·	·
COc1ccc2oc(C(=O)N3CCCc4ccccc43)c(C)c2c1	i	-15.2%	15.8µM*	?	i	-5.2%
Fc1ccc2[nH]c(-c3cccs3)cc2c1	?	·	20µM*	·	i	0.9%
CC1CCc2c(sc(N)c2C(N)=O)C1 (centres undefined)	i	14.7%	-16.2%	-0.5%	31.6µM*	-10.6%
O=[N+]([O-])c1cc(C(F)(F)F)ccc1NCCc1c[nH]c2ccccc12	i	4.1%	22.4µM*	-7.0%	i	0.9%
Cc1cccc(C)c1NC(=O)C(C1CC1)n1c(=O)c(-c2cc3ccccc3[nH]2)nc2ccccc21 (centres undefined)	i	?	?	·	5.62µM*	·
COc1ccc(-c2ccc(C(=O)NCC(C)C)c3occc23)c(C)c1	i	1.8%	25.1µM*	·	i	·
O=C(CSc1ccc(-c2ccccn2)nn1)N1CCCc2ccccc21	i	6.4%	19.1%	0.3%	i	-7.3%
Cc1ccc(S(=O)(=O)N(CC(=O)NC2CC3CCC2C3)c2ccccc2)cc1 (centres undefined)	i	0.7%	14.4%	·	i	·
CCCCc1ccc(NC(=O)Nc2cc(C)nn2C)cc1	i	7.9%	13.1%	20.8%	i	31.6µM*
O=C(O)c1ccccc1NC(=O)N1c2ccccc2Sc2ccccc21	i	·	20µM*	·	i	2.8%
C[C@@H]1[C@@H](O)C[C@@]2(C[C@H](O)c3ccccc3O2)O[C@H]1c1ccccc1	·	·	·	·	i	·
CN(C(=O)c1ccc2c(c1)N(Cc1ccccc1F)C(=O)c1ccccc1S2(=O)=O)C1CCCCC1	i	·	-3.6%	·	10µM*	-0.8%
COC(=O)C[C@@H]1CC[C@H]2[C@@H](COc3ccc(NC(=O)c4cc(C)on4)cc3C(=O)N2C)O1	·	·	·	·	i	·
O=Cc1c(Sc2ccccc2)nc2ccccn2c1=O	i	18.0%	12.6µM*	4.2%	i	-3.7%
Cc1cc(NS(=O)(=O)c2ccc(NC(=O)CSc3nnc(-c4ccccn4)n3Cc3ccco3)cc2)nc(C)n1	·	·	·	·	i	·
CN(C)C(=O)COC(=O)c1ccccc1OCC(=O)Nc1ccc(Br)cc1	·	9.9%	·	·	·	·
O=C(CSc1ccc(-c2ccc(Cl)cc2)nn1)N1CCCc2ccccc21	i	12.4%	20µM*	?	·	-5.6%
